# In PubChem BioAssay:
# “And” between values parts separate entries of the source, which are not always exact repeats. Identical values can stand only once. The source made the active and inactive calls. Unless noted, the rule behind the calls is not given here.
# Key:
# [1] = liver-stage malaria parasite growth inhibition, primary screen, cell-based, HepG2, luciferase luminescence, HepG2 viability (AID 624349; in the data active = parasite load remaining mostly below about 12%, no sharp cut-off; inactive = mostly above about 10%;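 note: 100% = mean of DMSO negative control wells on the same plate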); settings: P. berghei liver stage in HepG2, luciferase luminescence, concentration not given here; parasite load remaining: stronger effect = lower value; viability: measured here: HepG2 viability without parasites
# [2] = Cy5 fluorescence interference with SSB-bound oligo, artefact control for HCV NS3 helicase inhibitor project, biochemical, NIH Clinical Collection, E. coli SSB (AID 743268)
# [3] = tested on: Hepatitis C virus NS3 helicase; experiment: HCV NS3 helicase inhibitors, primary screen, biochemical, fluorescence polarization, NIH Clinical Collection (AID 743270); settings: NS3 helicase binding to Cy5-dT15 DNA, stronger effect = higher value, concentration not given here
# [4] = target: Single-stranded DNA-binding protein (Escherichia coli (strain K12)) (UniProt P0AGE0); experiment: E. coli SSB displacement from DNA, counter-screen for HCV NS3 helicase inhibitor project, biochemical, fluorescence polarization, NIH Clinical Collection (AID 743271; in the data active = inhibition above about 28%); settings: stronger effect = higher value, concentration not given here
# [5] = fluorescence interference in NS3h assay format, artefact control for HCV NS3 helicase inhibitor project, biochemical, NIH Clinical Collection (AID 743272); settings: fluorescence interference counterscreen, stronger effect = lower value;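 note: HCV NS3 helicase with a Cy5 labelled single stranded DNA probe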
# [6] = sensitizers of A549 cells to miR-34 induction, primary screen, imaging, A549 dox-inducible miR-34, nuclei and caspase counts (AID 1347080;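 active = compounds whose cell count with miR-34 switched on is under 0.7 times the count with it off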); settings: A549 miR-34 inducible, Hoechst nuclei count, 48 h
# [7] = viability rescue of complex I mutant cybrids, primary screen, cell-based, galactose medium, ATP luminescence (AID 1645843;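 active = z-score of at least 1.8 in each of two replicates, scored against plate mean and spread of sample wells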;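 note: positive z means more ATP and so rescue of galactose-driven cybrid death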); settings: complex I mutant cybrid cells, 72 h, stronger effect = higher value
# [8] = tested on: F380Y; experiment: modulators of BK channel variants, profiling panel, selectivity assay, cell-based, U2OS BacMam, thallium flux, beta subunits (AID 1259406;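 active = thallium flux through the channel raised or lowered by more than 3 SD from vehicle-only wells, actives on both sides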;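 note: initial slope of Thallos dye fluorescence rise after thallium is added; log ratio against the mean of 0.3% DMSO vehicle wells on the same plate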); settings: at 30 µM
# [9] = tested on: F380Y/beta1; experiment: as above; settings: at 30 µM
# [10] = tested on: F380Y/beta2Delta; experiment: as above; settings: at 30 µM
# [11] = tested on: F380Y/beta4; experiment: as above; settings: at 30 µM
# [12] = target: Calcium-activated potassium channel subunit alpha-1 (Homo sapiens) + Leucine-rich repeat-containing protein 26 (Homo sapiens) (UniProt Q12791+Q2I0M4); experiment: as above; settings: F380Y/Slo1WT/gamma1, at 30 µM
# Chain of Calcium-activated potassium channel subunit alpha-1 (Homo sapiens) + Leucine-rich repeat-containing protein 26 (Homo sapiens) (Q2I0M4 whole entry, looked up, one chain of several): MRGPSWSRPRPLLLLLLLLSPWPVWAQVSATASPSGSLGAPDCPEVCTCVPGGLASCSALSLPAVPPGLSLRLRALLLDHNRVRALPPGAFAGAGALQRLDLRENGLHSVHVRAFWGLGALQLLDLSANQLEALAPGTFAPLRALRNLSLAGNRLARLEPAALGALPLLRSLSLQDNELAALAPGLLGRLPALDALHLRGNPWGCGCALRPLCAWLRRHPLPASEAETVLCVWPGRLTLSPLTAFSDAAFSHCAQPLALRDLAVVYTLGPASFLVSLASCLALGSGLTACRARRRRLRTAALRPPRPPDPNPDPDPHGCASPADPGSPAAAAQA
# [13] = tested on: R275C; experiment: as above; settings: at 30 µM
# [14] = tested on: R275C/beta1; experiment: as above; settings: at 30 µM
# [15] = tested on: R275C/beta2Delta; experiment: as above; settings: at 30 µM
# [16] = tested on: R275C/beta4; experiment: as above; settings: at 30 µM
# [17] = tested on: R275C/Slo1WT/beta2; experiment: as above; settings: at 30 µM
# [18] = survival rescue of mitochondrial mutant cells in low glucose, primary screen, MELAS cybrids, Rieske KO mouse fibroblasts, CellTiter-Glo (AID 1508586;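 active = mean z-score across replicates of 1.96 or higher in either the MELAS or the Rieske mutant cell line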;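 note: z relative to plate mean and SD of compound and empty wells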)
# [19] = modulation of C. elegans fzo-1 (AID 1259413);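 note: fzo-1 mutant C. elegans worms in liquid wells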; settings: C. elegans fzo-1 modulator screen, mean read-out; stronger effect = higher value
# [20] = tested on: Neuropilin-2 / VEGF-C interaction (human); experiment: inhibitors of NRP2–VEGF-C binding, biochemical, microplate binding format, z-score (AID 743281); settings: microplate NRP2/VEGF-C binding assay; stronger effect = lower value
# [21] = stronger effect = lower value, cell number ratio, induced over uninduced
# [22] = measured here: relative caspase fold change +Dox/-Dox
# [23] = measured here: total cells with miR-34 induction, stronger effect = lower value
# [24] = measured here: total cells without miR-34 induction
# [25] = MELAS cybrid survival, CellTiter-Glo 48 h, stronger effect = higher value
# [26] = Rieske KO mouse fibroblast survival, CellTiter-Glo 72 h
smiles,measurement,setting,value
Cc1cc(=O)oc2cc(NC(=O)C3CCC(=O)N3)ccc12 (configuration not stated),parasite load remaining,[1],62.4% (inactive)
same,viability,[1],136%
same,fluorescence ratio,[2],0.96 (inactive)
same,inhibition,[3],1.36% (inactive)
same,inhibition,[4],11.7% (inactive)
same,fluorescence ratio,[5],0.91 (inactive)
same,fold change,[6]; [21],0.953 (inactive)
same,fold change,[6]; [22],1.59
same,cell count,[6]; [23],10900
same,cell count,[6]; [24],11400
same,z-score,[7],-0.335 (inactive)
same,log fold change Tl+ flux,[8],-0.00455 (inactive)
same,log fold change Tl+ flux,[9],-0.0136 (inactive)
same,log fold change Tl+ flux,[10],-0.0131 (inactive)
same,log fold change Tl+ flux,[11],0.0184 (inactive)
same,log fold change Tl+ flux,[12],-0.00524 (inactive)
same,log fold change Tl+ flux,[13],-0.000517 (inactive)
same,log fold change Tl+ flux,[14],0.0432 (inactive)
same,log fold change Tl+ flux,[15],-0.00476 (inactive)
same,log fold change Tl+ flux,[16],-0.0203 (inactive)
same,log fold change Tl+ flux,[17],-0.0148 (inactive)
CCN(CC)CCOc1ccc(C(=C(Cl)c2ccccc2)c2ccccc2)cc1,parasite load remaining,[1],-4.11% (inactive)
same,viability,[1],3.72%
same,fluorescence ratio,[2],0.76 (active)
same,inhibition,[3],-10.4% (inactive)
same,inhibition,[4],0.29% (inactive)
same,fluorescence ratio,[5],0.97 (inactive)
same,fold change,[6]; [21],1.09 (inactive) and 0.932 (inactive)
same,fold change,[6]; [22],2.63 and 0.76
same,cell count,[6]; [23],5020 and 7560
same,cell count,[6]; [24],4620 and 8110
same,z-score,[18]; [25],-0.453 (inactive)
same,z-score,[18]; [26],-0.778
same,z-score,[7],-1.52 (inactive)
same,log fold change Tl+ flux,[8],0.00267 (inactive)
same,log fold change Tl+ flux,[9],-0.533 (active)
same,log fold change Tl+ flux,[10],0.0152 (inactive)
same,log fold change Tl+ flux,[11],-0.059 (inactive)
same,log fold change Tl+ flux,[13],0.0156 (inactive)
same,log fold change Tl+ flux,[14],0.0697 (inactive)
same,log fold change Tl+ flux,[15],-0.00533 (inactive)
same,log fold change Tl+ flux,[16],0.493 (active)
same,log fold change Tl+ flux,[17],-0.157 (active)
N[C@@H](C(=O)N[C@@H]1C(=O)N2C(C(=O)O)=C(CSc3cn[nH]n3)CS[C@H]12)c1ccc(O)cc1 (tested in a mixture with another compound),parasite load remaining,[1],100% (inactive)
same,viability,[1],72.4%
same,fluorescence ratio,[2],1.06 (inactive)
same,inhibition,[3],21.8% (active)
same,inhibition,[4],56.1% (active)
same,fluorescence ratio,[5],1.01 (inactive)
same,log fold change Tl+ flux,[8],0.0279 (inactive)
same,log fold change Tl+ flux,[9],-0.0559 (inactive)
same,log fold change Tl+ flux,[10],0.00568 (inactive)
same,log fold change Tl+ flux,[11],-0.0478 (inactive)
same,log fold change Tl+ flux,[12],0.0418 (inactive)
same,log fold change Tl+ flux,[13],-0.0506 (inactive)
same,log fold change Tl+ flux,[14],0.00628 (inactive)
same,log fold change Tl+ flux,[15],0.0029 (inactive)
same,log fold change Tl+ flux,[16],-0.00667 (inactive)
same,log fold change Tl+ flux,[17],0.00247 (inactive)
O=C1NC(=O)N(C2CC(O)C(CO)O2)CC1F (configuration not stated),mean signal,[19],241 (inactive)
CCCCC(=O)O[C@H]1CC[C@H]2[C@@H]3CCc4cc(O)ccc4[C@H]3CCC12C (some centres not stated),mean signal,[19],242 (inactive)
Cc1sc(N)c(C(=O)c2cccc(C(F)(F)F)c2)c1C,parasite load remaining,[1],28.2% (inactive)
same,viability,[1],69.8%
same,fluorescence ratio,[2],0.94 (inactive)
same,inhibition,[3],-3.71% (inactive)
same,inhibition,[4],-1.97% (inactive)
same,fluorescence ratio,[5],0.97 (inactive)
same,z-score,[20],0.715 (inactive)
same,mean signal,[19],276 (inactive)
same,fold change,[6]; [21],0.904 (inactive) and 0.931 (inactive)
same,fold change,[6]; [22],0.769 and 0.712
same,cell count,[6]; [23],8250 and 8560
same,cell count,[6]; [24],9130 and 9190
same,z-score,[7],1.27 (inactive) and 1.38 (inactive)
COc1cccc2c1C(=O)c1c(O)c3c(c(O)c1C2=O)C[C@@](O)(C(C)=O)C[C@@H]3OC1CC(N)C(O)C(C)O1 (some centres not stated),parasite load remaining,[1],-2.09% (inactive) and 8.79% (inactive)
same,viability,[1],1.35% and 23.3%
same,fluorescence ratio,[2],1.07 (inactive)
same,inhibition,[3],6.82% (inactive)
same,inhibition,[4],3.34% (inactive)
same,fluorescence ratio,[5],0.55 (active)
same,mean signal,[19],273 (inactive)
same,fold change,[6]; [21],1.08 (inactive) and 1.04 (inactive)
same,fold change,[6]; [22],0.669 and 0.978
same,cell count,[6]; [23],1690 and 2610
same,cell count,[6]; [24],1560 and 2520
same,z-score,[7],-1.5 (inactive) and -0.935 (inactive)
CCOC(=O)C1(CCCCCCOc2ccc(Cl)cc2)CO1 (configuration not stated),parasite load remaining,[1],85.5% (inactive)
same,viability,[1],89%
same,fluorescence ratio,[2],1.01 (inactive)
same,inhibition,[3],1.98% (inactive)
same,inhibition,[4],-2.41% (inactive)
same,fluorescence ratio,[5],0.93 (inactive)
same,z-score,[20],-0.326 (inactive)
same,mean signal,[19],266 (inactive)
same,fold change,[6]; [21],0.886 (inactive)
same,fold change,[6]; [22],1.28
same,cell count,[6]; [23],7740
same,cell count,[6]; [24],8740
same,z-score,[7],0.13 (inactive)
CS(=O)(=O)c1ccc(-c2cc(Br)sc2-c2ccc(F)cc2)cc1,parasite load remaining,[1],10.4% (inactive)
same,viability,[1],69.4%
same,fluorescence ratio,[2],0.96 (inactive)
same,inhibition,[3],5.02% (inactive)
same,inhibition,[4],4.33% (inactive)
same,fluorescence ratio,[5],0.95 (inactive)
same,z-score,[20],-0.424 (inactive)
same,mean signal,[19],233 (inactive)
same,fold change,[6]; [21],0.877 (inactive) and 0.852 (inactive) and 0.867 (inactive)
same,fold change,[6]; [22],1.92 and 0.768 and 0.919
same,cell count,[6]; [23],8710 and 4800 and 6290
same,cell count,[6]; [24],9930 and 5630 and 7260
same,z-score,[7],-0.985 (inactive) and -0.57 (inactive)
CCCCC[C@H](O)/C=C/[C@H]1[C@H](O)CC(=O)[C@@H]1CCCCCCC(=O)O,parasite load remaining,[1],87.1% (inactive) and 65% (inactive) and 24% (inactive)
same,viability,[1],70.2% and 67.7% and 65.5%
same,fluorescence ratio,[2],0.87 (inactive)
same,inhibition,[3],-3.71% (inactive)
same,inhibition,[4],-0.39% (inactive)
same,fluorescence ratio,[5],0.98 (inactive)
same,z-score,[20],-0.575 (inactive)
same,mean signal,[19],268 (inactive)
same,z-score,[18]; [25],-0.41 (inactive) and -0.106 (inactive)
same,z-score,[18]; [26],-0.367 and -0.604
same,z-score,[7],0.265 (inactive) and 0.315 (inactive)
COCC1=C(C(=O)OC(C)OC(=O)OC(C)C)N2C(=O)[C@@H](NC(=O)/C(=N\OC)c3csc(N)n3)[C@H]2SC1 (some centres not stated),outcome,[20],inactive
same,mean signal,[19],270 (inactive)
same,z-score,[18]; [25],-0.0637 (inactive)
same,z-score,[18]; [26],-0.177
